Records with an inconclusive call do not appear. Active and inactive are the calls of the source. Unless noted, the rule behind the calls is not given here.
What was measured:
[1] = rapamycin-like changes in RPL19A-GFP expression – cell-based, S. cerevisiae, multiplex flow cytometry, primary screen (AID 1862; in the data active = percent of DMSO control GFP below about 86%;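 note: lower values mimic rapamycin by blocking the RPL19A rise seen in DMSO cells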); conditions: S. cerevisiae RPL19A-GFP strain, flow cytometry fluorescence, 3 h; at 10 µM; stronger effect = lower value
[2] = TOR pathway GLN3 branch reporter MEP2-GFP changes – S. cerevisiae, multiplex flow cytometry, primary screen (AID 1867;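 active = GFP response, as percent of the DMSO control, above the screen-wide mean plus 3 SD, about 139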;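 note: median GFP channel fluorescence of barcode-gated MEP2-GFP cells measured by flow cytometry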); conditions: S. cerevisiae MEP2-GFP strain, 3 h, at 10 µM, stronger effect = higher value
[3] = TOR pathway RTG branch CIT2 reporter changes – S. cerevisiae, GFP fusion, multiplex flow cytometry, primary screen (AID 1870;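 active = percent response above a set limit, the screen-wide mean plus 3 SD, cut at about 130% in these data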;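 note: barcoded CIT2-GFP strain pooled with four other GFP strains with rapamycin as positive control; median GFP fluorescence per well over plate mean of DMSO wells so 100% = DMSO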); conditions: S. cerevisiae CIT2-GFP expression, 3 h, at 10 µM, stronger effect = higher value
[4] = TOR pathway LAP4-GFP level changes – S. cerevisiae, multiplex flow cytometry, primary screen (AID 1873;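 active = GFP signal, as percent of the solvent control, above the screen mean plus 3 SD, about 149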); conditions: S. cerevisiae LAP4-GFP expression, 3 h, at 10 µM, stronger effect = higher value
[5] = yeast AGP1-GFP level changes, GLN3 branch – cell-based, multiplex flow cytometry, S. cerevisiae, primary screen (AID 1887;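 active = GFP signal above the screen-wide mean plus 3 SD, that is over about 124.5% of the solvent control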;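 note: AGP1-GFP fusion strain of S. cerevisiae within a five-strain barcoded multiplex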); conditions: 3 h, at 10 µM, stronger effect = higher value
[6] = reduced mouse 2C T cell binding to pMHC/ICAM-1 vesicles – MLPCN validation set, flow cytometry, LFA-1/ICAM-1 modulator project, pilot screen (AID 2523;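 active = response below a set limit, under 55% cells CD8-positive and vesicle-bound, and CD8 cells' 90th-percentile brightness under 279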;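 for vesicle binding response: mean PE anti-B7-1 fluorescence of CD8+ cells relative to row control; 100% = QL9-loaded vesicles with DMSO vehicle in the same plate row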); conditions: 2C mouse CD8+ T cells, at 7 µM, stronger effect = lower value; double positive events: measured here: CD8+/vesicle+ event percentage
[7] = molecular target: Integrin beta-1 (Homo sapiens) + Integrin alpha-4 (Homo sapiens) (UniProt P13612+P05556); assay: alpha4beta1 integrin LIBS antibody binding reduction – U937 cells, HUTS-21 mAb, flow cytometry, validation set, VLA-4 allosteric modulator project, pilot screen (AID 2674;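 active = inhibition above 50%, about 3 SD of the validation set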;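 note: antibody binding induced by the VLA-4 ligand LDV present at three times its Kd; 0% = LDV ligand with antibody and no compound and 100% = antibody without LDV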); conditions: HUTS-21 LIBS mAb binding, at 6.7 µM, stronger effect = higher value
Integrin beta-1 (Homo sapiens) + Integrin alpha-4 (Homo sapiens), sequence (P05556 whole entry, looked up): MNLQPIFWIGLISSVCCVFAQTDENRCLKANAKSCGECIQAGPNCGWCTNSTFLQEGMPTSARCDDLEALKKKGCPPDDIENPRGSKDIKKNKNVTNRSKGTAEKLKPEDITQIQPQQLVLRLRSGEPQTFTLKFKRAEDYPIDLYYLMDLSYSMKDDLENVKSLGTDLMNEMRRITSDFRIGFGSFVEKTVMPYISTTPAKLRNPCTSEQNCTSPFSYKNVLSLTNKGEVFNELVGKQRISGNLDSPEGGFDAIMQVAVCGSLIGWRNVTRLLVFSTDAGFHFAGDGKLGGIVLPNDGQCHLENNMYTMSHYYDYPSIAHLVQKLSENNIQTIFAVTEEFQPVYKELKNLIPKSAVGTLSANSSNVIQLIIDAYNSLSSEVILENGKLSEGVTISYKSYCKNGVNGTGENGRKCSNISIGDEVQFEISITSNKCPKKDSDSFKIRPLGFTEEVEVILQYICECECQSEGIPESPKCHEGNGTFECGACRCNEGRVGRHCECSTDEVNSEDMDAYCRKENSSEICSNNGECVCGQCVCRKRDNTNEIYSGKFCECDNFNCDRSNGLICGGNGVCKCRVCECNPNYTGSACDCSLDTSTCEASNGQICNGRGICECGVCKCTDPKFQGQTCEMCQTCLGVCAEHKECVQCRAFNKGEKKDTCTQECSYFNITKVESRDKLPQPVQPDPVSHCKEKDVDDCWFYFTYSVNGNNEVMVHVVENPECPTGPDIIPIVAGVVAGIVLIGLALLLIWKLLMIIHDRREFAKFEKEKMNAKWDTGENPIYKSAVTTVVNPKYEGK
Integrin beta-1 (Homo sapiens) + Integrin alpha-4 (Homo sapiens), sequence (P13612 whole entry, looked up): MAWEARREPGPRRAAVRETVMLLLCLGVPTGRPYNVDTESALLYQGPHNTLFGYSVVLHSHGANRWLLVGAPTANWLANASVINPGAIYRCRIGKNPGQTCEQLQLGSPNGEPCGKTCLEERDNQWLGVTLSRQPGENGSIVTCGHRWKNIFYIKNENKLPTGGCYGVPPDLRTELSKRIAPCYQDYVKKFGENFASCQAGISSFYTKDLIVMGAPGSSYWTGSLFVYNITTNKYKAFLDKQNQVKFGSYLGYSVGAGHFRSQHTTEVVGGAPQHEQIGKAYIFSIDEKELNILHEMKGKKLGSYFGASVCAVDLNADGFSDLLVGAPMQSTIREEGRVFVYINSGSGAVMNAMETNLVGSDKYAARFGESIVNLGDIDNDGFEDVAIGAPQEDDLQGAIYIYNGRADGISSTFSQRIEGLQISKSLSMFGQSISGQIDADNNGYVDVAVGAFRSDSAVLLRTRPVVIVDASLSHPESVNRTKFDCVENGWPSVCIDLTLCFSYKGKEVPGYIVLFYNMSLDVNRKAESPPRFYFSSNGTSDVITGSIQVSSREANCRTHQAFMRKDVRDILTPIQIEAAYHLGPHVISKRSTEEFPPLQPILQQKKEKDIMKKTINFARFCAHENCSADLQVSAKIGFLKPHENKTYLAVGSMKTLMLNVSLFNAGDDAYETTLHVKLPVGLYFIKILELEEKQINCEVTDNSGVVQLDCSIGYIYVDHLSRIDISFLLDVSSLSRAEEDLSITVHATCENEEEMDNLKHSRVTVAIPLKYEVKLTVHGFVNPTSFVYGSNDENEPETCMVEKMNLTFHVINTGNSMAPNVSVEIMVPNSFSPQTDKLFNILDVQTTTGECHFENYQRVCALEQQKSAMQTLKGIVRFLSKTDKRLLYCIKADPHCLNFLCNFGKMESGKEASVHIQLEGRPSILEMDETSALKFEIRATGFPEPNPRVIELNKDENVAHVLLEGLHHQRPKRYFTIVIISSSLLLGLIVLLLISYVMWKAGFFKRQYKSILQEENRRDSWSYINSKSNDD

[8] = calorie-restriction mimetic ROS inhibitors, yeast – validation compound set, pilot screen (AID 2706;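 active = superoxide response below 65% of plate, a cut near 3 SD across the whole screen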;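 note: yeast exposed to compound for one week at 30 degrees C before staining; 100% = mean of all compound wells on the same plate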); conditions: S. cerevisiae aging, superoxide DHE fluorescence; at 10 µM; stronger effect = lower value
[9] = molecular target: Beta-adrenergic receptor kinase 1 (Homo sapiens) (UniProt P25098); assay: GRK2 binders displacing RNA aptamer, biochemical, validation, human GRK2, bead flow cytometry (AID 488806;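 active = aptamer binding inhibition above 30%, about 3 SD of noise from non-fluorescent compounds; inactive = inhibition at or below 30%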); conditions: bead-bound GRK2, FAM-aptamer displacement, at 10 µM, stronger effect = higher value
Beta-adrenergic receptor kinase 1 (Homo sapiens), sequence (P25098 whole entry, looked up): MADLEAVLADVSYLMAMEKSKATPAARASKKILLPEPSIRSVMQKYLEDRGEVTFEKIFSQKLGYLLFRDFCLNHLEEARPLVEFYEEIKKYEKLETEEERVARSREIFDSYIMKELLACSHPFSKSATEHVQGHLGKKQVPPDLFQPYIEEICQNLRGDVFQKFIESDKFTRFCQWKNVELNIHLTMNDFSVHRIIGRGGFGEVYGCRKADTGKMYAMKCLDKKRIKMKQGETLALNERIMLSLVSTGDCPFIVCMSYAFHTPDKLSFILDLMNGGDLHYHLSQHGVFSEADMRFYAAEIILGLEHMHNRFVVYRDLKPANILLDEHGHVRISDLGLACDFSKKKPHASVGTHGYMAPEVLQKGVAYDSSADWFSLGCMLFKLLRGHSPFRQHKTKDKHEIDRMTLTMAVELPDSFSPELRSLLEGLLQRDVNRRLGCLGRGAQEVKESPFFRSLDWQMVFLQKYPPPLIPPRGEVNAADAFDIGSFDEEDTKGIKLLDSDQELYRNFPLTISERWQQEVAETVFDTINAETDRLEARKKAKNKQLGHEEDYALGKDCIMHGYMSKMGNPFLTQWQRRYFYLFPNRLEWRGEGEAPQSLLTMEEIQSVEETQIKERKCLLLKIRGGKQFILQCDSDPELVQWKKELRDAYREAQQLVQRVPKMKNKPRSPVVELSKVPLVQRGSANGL

[10] = molecular target: Beta-2 adrenergic receptor (Homo sapiens) (UniProt P07550); assay: agonist-induced loss of surface beta2AR – cell-based, FAP fluorogen, flow cytometry, validation set, pilot screen (AID 504459;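 active = percent response above 42, roughly 3 SD of non-fluorescent test compounds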;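 note: agonist-driven loss of surface beta2AR via internalization measured by FAP dye flow cytometry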); conditions: Am2.2-beta2AR cells, at 10 µM, stronger effect = higher value
Beta-2 adrenergic receptor (Homo sapiens), sequence (P07550 whole entry, looked up): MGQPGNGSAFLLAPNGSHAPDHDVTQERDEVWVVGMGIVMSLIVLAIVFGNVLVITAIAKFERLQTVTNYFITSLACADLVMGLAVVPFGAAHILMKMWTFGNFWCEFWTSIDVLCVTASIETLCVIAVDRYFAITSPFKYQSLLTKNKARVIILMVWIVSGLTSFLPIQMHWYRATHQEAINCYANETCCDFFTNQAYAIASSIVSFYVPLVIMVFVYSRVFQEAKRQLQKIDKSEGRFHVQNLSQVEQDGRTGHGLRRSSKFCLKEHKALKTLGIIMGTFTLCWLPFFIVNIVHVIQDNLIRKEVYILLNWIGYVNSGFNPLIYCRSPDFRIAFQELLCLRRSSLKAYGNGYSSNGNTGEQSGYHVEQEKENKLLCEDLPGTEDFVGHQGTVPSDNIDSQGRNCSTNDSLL

[11] = molecular target: AP-2 complex subunit beta (Homo sapiens) (UniProt P63010); assay: beta-arrestin/AP2 interaction blockers – biochemical, validation set, GST-AP2 beads, flow cytometry, pilot screen (AID 504541;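 active = inhibition above 54%, about 3 SD of non-fluorescent compounds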;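 note: AP2 carries R879A mutation and is captured from E. coli lysate; bead-bound FITC arrestin peptide fluorescence measuring arrestin peptide binding to AP2; 0% = DMSO wells and 100% = excess unlabeled arrestin peptide control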); conditions: FITC arrestin peptide, at 10 µM, stronger effect = higher value
AP-2 complex subunit beta (Homo sapiens), sequence (P63010 whole entry, looked up, one chain of several): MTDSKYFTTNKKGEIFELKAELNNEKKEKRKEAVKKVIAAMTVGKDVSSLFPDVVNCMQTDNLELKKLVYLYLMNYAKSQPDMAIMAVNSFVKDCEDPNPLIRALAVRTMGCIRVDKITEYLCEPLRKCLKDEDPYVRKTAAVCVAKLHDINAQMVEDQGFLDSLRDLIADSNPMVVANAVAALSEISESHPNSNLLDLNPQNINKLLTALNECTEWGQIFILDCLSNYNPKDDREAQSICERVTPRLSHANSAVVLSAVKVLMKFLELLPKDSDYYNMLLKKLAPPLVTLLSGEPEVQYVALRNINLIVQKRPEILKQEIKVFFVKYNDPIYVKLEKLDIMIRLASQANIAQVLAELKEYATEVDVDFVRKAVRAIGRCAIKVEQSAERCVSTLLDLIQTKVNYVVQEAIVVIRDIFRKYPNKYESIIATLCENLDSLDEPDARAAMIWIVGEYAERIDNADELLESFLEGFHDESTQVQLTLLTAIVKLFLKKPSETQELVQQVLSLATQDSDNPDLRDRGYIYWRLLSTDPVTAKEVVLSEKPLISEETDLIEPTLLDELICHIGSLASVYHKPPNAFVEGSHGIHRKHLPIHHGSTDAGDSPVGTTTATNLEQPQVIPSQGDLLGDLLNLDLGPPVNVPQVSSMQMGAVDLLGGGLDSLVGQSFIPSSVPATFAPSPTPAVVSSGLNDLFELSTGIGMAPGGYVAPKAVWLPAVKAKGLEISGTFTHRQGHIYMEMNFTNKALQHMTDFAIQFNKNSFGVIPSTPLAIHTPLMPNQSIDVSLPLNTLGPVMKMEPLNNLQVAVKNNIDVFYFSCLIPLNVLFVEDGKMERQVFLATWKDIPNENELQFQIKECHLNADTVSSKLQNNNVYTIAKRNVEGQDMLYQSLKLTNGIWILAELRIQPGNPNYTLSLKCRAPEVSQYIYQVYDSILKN

[12] = cytosolic pH regulators acting via V-ATPase – S. cerevisiae, pHLuorin, HTS validation (AID 504600; in the data active = response above about 15%;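 note: plate controls were DMSO for no effect and reference compound for full effect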); conditions: V-ATPase proton transport, at 10 µM, stronger effect = higher value
[13] = system: anti-desmoglein-3 scFv antibody binding to human DSG3; assay: blockers of pathogenic pemphigus antibody–desmoglein-3 binding – biochemical, validation compound set, bead-based, flow cytometry, pilot screen (AID 588368;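 active = binding below the plate cutoff, the plate median minus 3 SD, with a reading above zero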;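 note: signal is the median channel fluorescence of bead-bound GFP antibody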); conditions: Protein G beads, DSG3-Fc, scFv-GFP binding, at 10 µM, stronger effect = lower value
[14] = system: Botulinum neurotoxin type F light chain protease (Clostridium botulinum); assay: Clostridium botulinum type F light chain protease inhibitors, microsphere substrate cleavage, validation (AID 588459); conditions: multiplex microsphere protease substrate cleavage assay, flow cytometry; at 10 µM; stronger effect = higher value
[15] = molecular target: Botulinum neurotoxin type A (Clostridium botulinum) (UniProt P0DPI0); assay: BoNT/A light chain protease inhibitors, biochemical, multiplex microsphere flow cytometry, validation set (AID 588460); conditions: at 10 µM, stronger effect = higher value
[16] = molecular target: Lethal factor (Bacillus anthracis) (UniProt P15917); assay: Bacillus anthracis lethal factor inhibition, microsphere flow cytometry protease assay, validation at 10 µM (AID 588461); conditions: multiplex microsphere protease cleavage assay, stronger effect = higher value
Lethal factor (Bacillus anthracis), sequence (P15917 whole entry, looked up): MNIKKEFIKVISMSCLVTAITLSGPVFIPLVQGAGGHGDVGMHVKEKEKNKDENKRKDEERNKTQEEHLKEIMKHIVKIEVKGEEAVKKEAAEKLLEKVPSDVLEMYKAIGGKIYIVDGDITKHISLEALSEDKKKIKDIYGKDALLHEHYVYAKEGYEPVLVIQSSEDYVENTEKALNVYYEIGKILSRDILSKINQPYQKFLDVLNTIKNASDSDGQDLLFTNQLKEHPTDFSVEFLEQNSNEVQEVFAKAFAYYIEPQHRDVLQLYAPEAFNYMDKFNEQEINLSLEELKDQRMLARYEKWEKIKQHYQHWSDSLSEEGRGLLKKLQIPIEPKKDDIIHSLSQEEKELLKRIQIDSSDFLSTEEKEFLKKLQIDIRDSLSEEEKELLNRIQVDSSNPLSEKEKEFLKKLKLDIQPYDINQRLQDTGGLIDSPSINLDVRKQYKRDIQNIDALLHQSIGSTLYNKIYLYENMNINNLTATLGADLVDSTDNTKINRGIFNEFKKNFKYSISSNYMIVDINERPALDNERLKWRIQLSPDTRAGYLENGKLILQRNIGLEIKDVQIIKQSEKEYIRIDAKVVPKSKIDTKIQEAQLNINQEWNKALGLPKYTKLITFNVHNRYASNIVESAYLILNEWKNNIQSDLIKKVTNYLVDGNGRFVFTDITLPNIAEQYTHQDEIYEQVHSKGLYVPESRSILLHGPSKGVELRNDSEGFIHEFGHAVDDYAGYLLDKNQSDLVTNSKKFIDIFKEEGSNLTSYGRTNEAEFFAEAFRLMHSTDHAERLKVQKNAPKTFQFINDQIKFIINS

[17] = Nile Red efflux blockade in pump-expressing yeast – validation compound set, multiplex, phenotypic, pilot screen (AID 588506;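 active = efflux inhibition above 0.42, the validation set average plus 4 SD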;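 note: Nile Red retained in cells so higher fluorescence means more efflux inhibition; 0 = negative control wells and 1 = enniatin B 25 µM full block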); conditions: S. cerevisiae pump-expressing triplex, Nile Red efflux flow cytometry; at 10 µM; stronger effect = higher value
[18] = molecular target: ATP-binding cassette sub-family B member 6 (Homo sapiens) (UniProt Q9NP58); assay: blockers of ABCB6-driven porphyrin uptake – K562-ABCB6 cells, flow cytometry, validation set, pilot screen (AID 588550;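 active = inhibition above the screen-wide mean plus 3 SD, about 51%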;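 note: 0% = DMSO wells and 100% = benzethonium chloride 70 µM positive control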); conditions: K562-ABCB6 porphyrin accumulation, 1 h, at 10 µM, stronger effect = higher value
[19] = AML differentiation inducers, ER-HoxA9 marrow cells – cell-based, GFP/MAC1 double positive, flow cytometry, validation set, primary screen (AID 588685;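 active = differentiation response of at least 50%, scaled between solvent and reference control, from cells with both markers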;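 note: compound exposure lasts four days before antibody staining and flow analysis; 0% = DMSO wells and 100% = 5 µM fulvestrant positive control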); conditions: stronger effect = higher value

O=S(=O)(c1ccc(F)cc1)N1CCCCC1c1cccnc1 (stereo not given)
inactive: percent of DMSO control GFP [1] 99% | GFP response vs DMSO [2] 102% | percent response of DMSO control [3] 98.3% | GFP response vs DMSO [4] 112% | GFP response, % of DMSO [5] 113% | vesicle binding response [6] 202% | inhibition [7] -2.82% | superoxide response (% of plate) [8] 99.7% | aptamer binding inhibition [9] -2% | response [10] -9.47% | inhibition [11] -4.49% | response [12] 2.55% | binding (% of control) [13] 105% | inhibition [14] 0.1% | inhibition [15] 0.8% | inhibition [16] 3.2% | efflux inhibition (fraction of control) [17] 0.08 | inhibition [18] 3% | differentiation response [19] -11.9%
62%: double positive events [6]

COc1ccc(CN2CC3CC(C2)c2cccc(=O)n2C3)cc1OC (stereo not given)
60.2%: double positive events [6]
inactive: percent of DMSO control GFP [1] 105% | GFP response vs DMSO [2] 101% | percent response of DMSO control [3] 95.4% | GFP response vs DMSO [4] 84.1% | GFP response, % of DMSO [5] 95.1% | vesicle binding response [6] 170% | inhibition [7] 14.1% | superoxide response (% of plate) [8] 93% | aptamer binding inhibition [9] 0% | response [10] 2.8% | inhibition [11] -0.56% | response [12] 1% | binding (% of control) [13] 100% | inhibition [14] 1.7% | inhibition [15] -1.2% | inhibition [16] -0.8% | efflux inhibition (fraction of control) [17] 0.39 | inhibition [18] 8% | differentiation response [19] 4.15%

COc1ccc(NC2=NCC(C)S2)cc1 (stereo not given)
69.5%: double positive events [6]
inactive: percent of DMSO control GFP [1] 103% | GFP response vs DMSO [2] 101% | percent response of DMSO control [3] 109% | GFP response vs DMSO [4] 89.3% | GFP response, % of DMSO [5] 96% | vesicle binding response [6] 150% | inhibition [7] 11% | superoxide response (% of plate) [8] 101% | aptamer binding inhibition [9] 2% | response [10] 5.38% | inhibition [11] 5.98% | response [12] 4.39% | binding (% of control) [13] 100% | inhibition [14] -2.8% | inhibition [15] 0.2% | inhibition [16] -2.7% | efflux inhibition (fraction of control) [17] 0.195 | inhibition [18] 0% | differentiation response [19] -3.11%

C=C1CC[C@@]2(O)[C@H]3Cc4ccc(O)c5c4[C@@]2(CCN3CC2CC2)[C@H]1O5
inactive: percent of DMSO control GFP [1] 107% | GFP response vs DMSO [2] 95.1% | percent response of DMSO control [3] 109% | GFP response vs DMSO [4] 90.1% | GFP response, % of DMSO [5] 102% | vesicle binding response [6] 1650% | inhibition [7] 14.1% | superoxide response (% of plate) [8] 98.9% | aptamer binding inhibition [9] -2% | response [10] -8.78% | inhibition [11] -7.26% | response [12] 5.8% | binding (% of control) [13] 99% | inhibition [14] 2.7% | inhibition [15] -0.2% | inhibition [16] 8.1% | efflux inhibition (fraction of control) [17] -0.26 | inhibition [18] 13% | differentiation response [19] 10%
64.3%: double positive events [6]

COc1ccc(OC)c([C@@H](O)[C@H](C)NC(C)(C)C)c1
inactive: percent of DMSO control GFP [1] 100% | GFP response vs DMSO [2] 102% | percent response of DMSO control [3] 94.5% | GFP response vs DMSO [4] 91.5% | GFP response, % of DMSO [5] 88.8% | vesicle binding response [6] 157% | inhibition [7] -6.45% | superoxide response (% of plate) [8] 102% | aptamer binding inhibition [9] 0% | response [10] 14.8% | inhibition [11] -6.97% | response [12] 0.56% | binding (% of control) [13] 106% | inhibition [14] -0.4% | inhibition [15] -1.1% | inhibition [16] 1.4% | efflux inhibition (fraction of control) [17] 0.28 | inhibition [18] 18% | differentiation response [19] -6.03%
62%: double positive events [6]

C=C1[C@@H](C)[C@H]2[C@H](Cc3ccccc3)NC(=O)[C@]23OC(=O)/C=C/[C@H](O)CCC[C@@H](C)C/C=C/[C@H]3[C@@H]1O
inactive: percent of DMSO control GFP [1] 106% | GFP response vs DMSO [2] 102% | percent response of DMSO control [3] 106% | GFP response vs DMSO [4] 114% | GFP response, % of DMSO [5] 119% | vesicle binding response [6] 205% | inhibition [7] -2.82% | superoxide response (% of plate) [8] 102% | aptamer binding inhibition [9] 4% | response [10] 36.2% | inhibition [11] -4.43% | response [12] 0.39% | binding (% of control) [13] 102% | inhibition [14] 2% | inhibition [15] 0.4% | inhibition [16] -2.5% | efflux inhibition (fraction of control) [17] -0.21 | inhibition [18] 7% | differentiation response [19] -4%
62.1%: double positive events [6]

Cc1ccc(-n2c(C)cc(/C=C3/C(=O)NC(=O)N(C)C3=O)c2C)cc1
64.1%: double positive events [6]
inactive: percent of DMSO control GFP [1] 103% | GFP response vs DMSO [2] 103% | percent response of DMSO control [3] 107% | GFP response vs DMSO [4] 103% | GFP response, % of DMSO [5] 106% | vesicle binding response [6] 164% | inhibition [7] 0.25% | superoxide response (% of plate) [8] 94.5% | aptamer binding inhibition [9] -5% | response [10] 3.21% | inhibition [11] -0.22% | response [12] 5.34% | binding (% of control) [13] 108% | inhibition [14] -1.4% | inhibition [15] 0.3% | inhibition [16] -5% | efflux inhibition (fraction of control) [17] -0.22 | inhibition [18] -2% | differentiation response [19] -14.8%

C[C@H]1CCCC(=O)CCC/C=C/c2cc(O)cc(O)c2C(=O)O1
inactive: percent of DMSO control GFP [1] 102% | GFP response vs DMSO [2] 104% | percent response of DMSO control [3] 96% | GFP response vs DMSO [4] 96.5% | GFP response, % of DMSO [5] 98.3% | vesicle binding response [6] 138% | inhibition [7] -0.31% | superoxide response (% of plate) [8] 102% | aptamer binding inhibition [9] 3% | response [10] 2.24% | inhibition [11] -2.22% | response [12] 0.54% | binding (% of control) [13] 99% | inhibition [14] 5.6% | inhibition [15] 0.5% | inhibition [16] 0.4% | efflux inhibition (fraction of control) [17] -0.09 | inhibition [18] 3% | differentiation response [19] -5.68%
57.4%: double positive events [6]
